The supplement of paper PMC10849652
The full data set covers some 8,800 targets. This sample favours those with a hit. About 0.5% of all pairs of compound and target were hits.

How the values were obtained:
Test in all cases: log2 fold change, soluble protein after heating vs DMSO (PISA); higher = thermal stabilisation; K562 lysate, 10 uM; active = over 0.2 and 3.5 SD of the protein, either way, in both replicates (recomputed)
[1] = compound: C=CC(=O)N1CCC[C@@H](n2nc(-c3ccc(Oc4ccccc4)cc3)c3c(N)ncnc32)C1 [ibrutinib]
Procedure, shortened: (§1)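 To prepare the extract, K562 pellets were dounce-homogenised in PBS pH 7.4 with 1 mM MgCl2, giving crude material at 1 mg/mL protein. This was treated with 10 μM compound for 30 min, then heated in aliquots for 3 min over 48°C-58°C before pooling and addition of NP-40 to 0.5% at 4°C. Centrifugation at 21,000xg for 90 min left soluble protein in the supernatant, which TMTpro 16plex LC-MS/MS quantified with equalised channel sums. Results are log-two fold changes in thermal stability compared with solvent controls, from duplicates.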

[2] = compound: CC(=O)c1cnc2ccc(-c3cc(Cl)c(O)c(Cl)c3)nc2c1N[C@H]1CC[C@H](CN(C)C)CC1
Procedure, shortened: as §1

[3] = compound: CC(C)(C)Cn1c(N)nc2ccc(-c3[nH]c(C(C)(C)C)nc3-c3ccc(F)cc3)nc21 [ralimetinib]
Procedure, shortened: as §1

[4] = compound: CC(C)(O)CC(=O)NCCn1ccc2ncnc(Nc3ccc(Oc4cccc(C(F)(F)F)c4)c(Cl)c3)c21
Procedure, shortened: as §1

[5] = compound: CC(C)C1=C2N=C(C=C(N2N=C1)NCC3=CC=CC=C3)NCCCCCCN
Procedure, shortened: as §1

[6] = compound: CC1=C(C(CC(=O)N1)C2=CC=C(C=C2)C(F)(F)F)C(=O)NC3=C(C=C4C(=C3)C=NN4)F
Procedure, shortened: as §1

[7] = compound: CC1=C(C2=C(C=C1)C(=O)C3=CC=CC=C3N2CCCN)C
Procedure, shortened: as §1

[8] = compound: CC1=C(C=C(C=C1)NC(=O)C2=CC(=CC=C2)C(C)(C)C#N)NC3=CC4=C(C=C3)N=CN(C4=O)C
Procedure, shortened: as §1

[9] = compound: CC1=C(C=C(C=C1)NC(=O)C2=CC(=CC=C2)N(C)C)NC(=O)C3=CC=C(C=C3)O
Procedure, shortened: as §1

[10] = compound: CC1=CC=C(C=C1)SC2=C3C=C(SC3=CN=C2)C(=O)N
Procedure, shortened: as §1

[11] = compound: CCCS(=O)(=O)Nc1ccc(F)c(C(=O)c2c[nH]c3ncc(-c4ccc(Cl)cc4)cc23)c1F [vemurafenib]
Procedure, shortened: as §1

[12] = compound: CCCS(=O)(=O)Nc1ccc(F)c(C(=O)c2c[nH]c3ncc(Cl)cc23)c1F
Procedure, shortened: as §1

[13] = compound: CCN(CCCOc1ccc2c(Nc3cc(CC(=O)Nc4cccc(F)c4)[nH]n3)ncnc2c1)CCOP(=O)(O)O [barasertib]
Procedure, shortened: as §1

[14] = compound: CC[C@@H]1C(=O)N(C)c2cnc(Nc3ccc(C(=O)NC4CCN(C)CC4)cc3OC)nc2N1C1CCCC1
Procedure, shortened: as §1

[15] = compound: CC[C@@H]1C(=O)N(C)c2cnc(Nc3ccc(C(=O)N[C@H]4CC[C@H](N5CCN(CC6CC6)CC5)CC4)cc3OC)nc2N1C(C)C [volasertib]
Procedure, shortened: as §1

[16] = compound: CCn1c(C(=O)N(C2CC2)C2CC2)cc2c3c(ncn3C)c(Nc3cc(C)n(C)n3)nc21
Procedure, shortened: as §1

[17] = compound: CCn1cc(-c2ccnc3[nH]c(-c4cccc(CN(C)C)c4)cc23)c(-c2ccc(NC(=O)N(C)C)cc2)n1
Procedure, shortened: as §1

[18] = compound: CN1CCC(CNc2ccc3ncc(-c4cccc(OC(F)(F)F)c4)n3n2)CC1
Procedure, shortened: as §1

[19] = compound: CN1CCN(CCOc2cc(OC3CCOCC3)c3c(Nc4c(Cl)ccc5c4OCO5)ncnc3c2)CC1 [saracatinib]
Procedure, shortened: as §1

[20] = compound: CN1CCN(c2nc(C3=C(c4c[nH]c5ccccc45)C(=O)NC3=O)c3ccccc3n2)CC1 [sotrastaurin]
Procedure, shortened: as §1

Measured: log2 fold change

ZC3H13 (UniProt Q5T200)
Chain of UniProt Q5T200 (Q5T200 whole entry, looked up): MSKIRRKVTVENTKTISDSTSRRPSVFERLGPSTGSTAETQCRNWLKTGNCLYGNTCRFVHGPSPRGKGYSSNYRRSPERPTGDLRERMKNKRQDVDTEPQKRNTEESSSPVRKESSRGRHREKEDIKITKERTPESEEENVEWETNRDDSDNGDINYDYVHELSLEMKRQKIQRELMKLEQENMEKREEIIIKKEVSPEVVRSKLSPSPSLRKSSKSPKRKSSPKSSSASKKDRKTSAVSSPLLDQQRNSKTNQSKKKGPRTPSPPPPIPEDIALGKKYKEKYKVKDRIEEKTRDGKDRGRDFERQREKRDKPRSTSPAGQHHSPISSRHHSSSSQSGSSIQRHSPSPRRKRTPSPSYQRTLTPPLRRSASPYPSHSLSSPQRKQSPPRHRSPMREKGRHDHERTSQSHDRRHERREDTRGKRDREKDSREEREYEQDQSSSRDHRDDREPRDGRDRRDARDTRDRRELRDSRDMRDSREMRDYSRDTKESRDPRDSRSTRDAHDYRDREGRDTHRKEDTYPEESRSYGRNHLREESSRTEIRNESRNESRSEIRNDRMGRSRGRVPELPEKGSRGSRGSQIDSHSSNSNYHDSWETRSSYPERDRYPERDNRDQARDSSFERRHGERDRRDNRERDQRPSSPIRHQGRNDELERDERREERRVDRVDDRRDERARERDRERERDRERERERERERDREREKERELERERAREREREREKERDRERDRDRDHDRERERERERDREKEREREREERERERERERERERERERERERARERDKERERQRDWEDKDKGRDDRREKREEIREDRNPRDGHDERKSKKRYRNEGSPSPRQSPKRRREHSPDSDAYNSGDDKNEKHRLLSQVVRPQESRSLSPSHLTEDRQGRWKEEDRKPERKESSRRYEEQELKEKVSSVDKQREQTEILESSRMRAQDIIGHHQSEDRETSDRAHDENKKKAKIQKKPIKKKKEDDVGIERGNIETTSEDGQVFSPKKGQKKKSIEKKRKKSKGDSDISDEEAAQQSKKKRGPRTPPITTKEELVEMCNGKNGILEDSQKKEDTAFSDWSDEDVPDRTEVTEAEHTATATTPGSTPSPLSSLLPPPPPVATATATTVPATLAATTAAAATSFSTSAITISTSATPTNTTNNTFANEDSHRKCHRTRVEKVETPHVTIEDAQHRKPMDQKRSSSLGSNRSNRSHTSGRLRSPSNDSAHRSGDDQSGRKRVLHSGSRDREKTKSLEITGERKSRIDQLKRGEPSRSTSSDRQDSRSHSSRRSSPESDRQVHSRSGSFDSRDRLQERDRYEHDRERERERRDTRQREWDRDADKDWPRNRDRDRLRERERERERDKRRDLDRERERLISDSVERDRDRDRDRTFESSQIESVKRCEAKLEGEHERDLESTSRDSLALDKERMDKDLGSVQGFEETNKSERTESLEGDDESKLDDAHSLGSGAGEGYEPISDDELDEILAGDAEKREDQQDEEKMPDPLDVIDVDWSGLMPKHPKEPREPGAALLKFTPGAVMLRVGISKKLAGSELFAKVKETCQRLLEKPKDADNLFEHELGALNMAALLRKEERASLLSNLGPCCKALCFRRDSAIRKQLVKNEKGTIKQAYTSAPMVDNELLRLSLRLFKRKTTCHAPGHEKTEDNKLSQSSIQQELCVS
inactive: [1] 0.046 | [2] 0.009 | [3] -0.003 | [4] -0.072 | [5] 0.058 | [6] -0.101 | [7] 0.046 | [8] 0.08 | [9] -0.01 | [10] -0.022 | [11] -0.027 | [12] -0.037 | [13] -0.045 | [14] 0.036 | [15] -0.013 | [16] -0.031 | [17] 0.033 | [18] 0 | [19] -0.046 | [20] 0.222

VPS33A (UniProt Q96AX1)
inactive: [1] 0.024 | [2] -0.01 | [3] 0.039 | [4] 0.005 | [5] -0.003 | [6] 0.008 | [7] 0.013 | [8] 0.013 | [9] 0.043 | [10] -0.032 | [11] -0.012 | [12] 0.022 | [13] 0.037 | [14] 0.018 | [15] -0.042 | [16] 0.018 | [17] -0.041 | [18] -0.033 | [19] -0.001 | [20] 0.03

UNC45A (UniProt Q9H3U1)
inactive: [1] 0.002 | [2] -0.008 | [3] 0.03 | [4] -0.012 | [5] -0.009 | [6] -0.007 | [7] 0.002 | [8] 0.004 | [9] 0.002 | [10] -0.007 | [11] 0.013 | [12] 0.012 | [13] 0.018 | [14] -0.022 | [15] -0.039 | [16] 0.025 | [17] 0.02 | [18] -0.081 | [19] 0.017 | [20] -0.001

XAB2 (UniProt Q9HCS7)
inactive: [1] -0.089 | [2] -0.048 | [3] -0.002 | [4] -0.051 | [5] -0.011 | [6] 0.014 | [7] -0.032 | [8] 0.013 | [9] 0.03 | [10] -0.024 | [11] 0.033 | [12] 0.075 | [13] -0.015 | [14] 0.065 | [15] -0.02 | [16] 0.05 | [17] -0.044 | [18] 0.017 | [19] 0.006 | [20] 0

ZNF217 (UniProt O75362)
inactive: [1] -0.033 | [2] 0.053 | [3] 0.017 | [4] -0.014 | [5] -0.061 | [6] -0.005 | [7] -0.022 | [8] 0.002 | [9] 0.025 | [10] -0.031 | [11] 0.043 | [12] 0.019 | [13] 0.047 | [14] 0.099 | [15] -0.021 | [16] -0.028 | [17] -0.021 | [18] 0.076 | [19] 0.013 | [20] 0.052

XPOT (UniProt O43592)
Chain of UniProt O43592 (O43592 whole entry, looked up): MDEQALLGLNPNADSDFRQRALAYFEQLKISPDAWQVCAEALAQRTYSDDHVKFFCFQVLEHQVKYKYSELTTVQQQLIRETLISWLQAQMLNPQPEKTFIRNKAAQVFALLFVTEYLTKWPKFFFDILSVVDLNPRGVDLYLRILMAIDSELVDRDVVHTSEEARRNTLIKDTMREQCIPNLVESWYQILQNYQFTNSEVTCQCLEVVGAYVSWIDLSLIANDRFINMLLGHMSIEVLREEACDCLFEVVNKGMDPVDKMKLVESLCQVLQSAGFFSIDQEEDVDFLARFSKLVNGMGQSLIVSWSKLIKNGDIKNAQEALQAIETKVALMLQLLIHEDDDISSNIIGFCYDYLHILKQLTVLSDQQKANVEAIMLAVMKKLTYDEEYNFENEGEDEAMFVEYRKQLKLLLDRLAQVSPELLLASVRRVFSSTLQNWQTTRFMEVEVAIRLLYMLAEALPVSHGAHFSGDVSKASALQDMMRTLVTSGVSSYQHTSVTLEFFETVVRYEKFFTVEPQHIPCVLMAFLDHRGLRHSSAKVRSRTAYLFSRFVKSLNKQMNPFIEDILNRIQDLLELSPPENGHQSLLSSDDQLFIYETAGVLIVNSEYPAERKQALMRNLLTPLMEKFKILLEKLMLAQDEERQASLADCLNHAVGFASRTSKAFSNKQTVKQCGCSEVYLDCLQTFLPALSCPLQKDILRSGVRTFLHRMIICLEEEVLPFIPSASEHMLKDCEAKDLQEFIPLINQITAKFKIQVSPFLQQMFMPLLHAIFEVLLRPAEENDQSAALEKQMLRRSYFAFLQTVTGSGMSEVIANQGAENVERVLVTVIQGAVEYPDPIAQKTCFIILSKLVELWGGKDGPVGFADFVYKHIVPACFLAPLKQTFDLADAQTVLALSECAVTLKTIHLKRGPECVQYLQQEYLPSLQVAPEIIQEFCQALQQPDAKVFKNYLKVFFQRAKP
inactive: [1] -0.012 | [2] 0.009 | [3] 0.006 | [4] -0.038 | [5] -0.014 | [6] 0 | [7] 0.013 | [8] 0.016 | [9] 0.007 | [10] 0.018 | [11] -0.023 | [12] 0.014 | [13] 0.011 | [14] -0.097 | [15] -0.047 | [16] 0.036 | [17] -0.065 | [18] -0.001 | [19] -0.005 | [20] 0.002

YTHDF3 (UniProt Q7Z739)
Chain of UniProt Q7Z739 (Q7Z739 whole entry, looked up): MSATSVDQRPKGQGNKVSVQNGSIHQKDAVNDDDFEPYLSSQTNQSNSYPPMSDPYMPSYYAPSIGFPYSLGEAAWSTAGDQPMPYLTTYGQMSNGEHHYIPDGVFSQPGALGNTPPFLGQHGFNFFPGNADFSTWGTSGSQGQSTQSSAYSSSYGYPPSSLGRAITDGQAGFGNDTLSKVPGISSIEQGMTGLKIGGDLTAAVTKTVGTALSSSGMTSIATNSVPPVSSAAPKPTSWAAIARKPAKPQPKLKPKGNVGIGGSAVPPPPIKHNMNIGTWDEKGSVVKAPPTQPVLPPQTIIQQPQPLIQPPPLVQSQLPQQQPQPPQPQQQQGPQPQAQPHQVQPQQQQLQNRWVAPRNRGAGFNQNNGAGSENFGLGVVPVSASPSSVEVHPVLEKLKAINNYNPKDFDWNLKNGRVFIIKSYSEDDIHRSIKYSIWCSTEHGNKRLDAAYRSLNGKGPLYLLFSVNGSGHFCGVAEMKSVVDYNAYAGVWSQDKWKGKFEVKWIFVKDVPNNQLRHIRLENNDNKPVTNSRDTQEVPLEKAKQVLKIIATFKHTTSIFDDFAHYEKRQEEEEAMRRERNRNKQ
active: [8] -0.334
inactive: [1] -0.026 | [2] 0.066 | [3] -0.014 | [4] -0.033 | [5] 0.008 | [6] 0.017 | [7] 0.074 | [9] 0.009 | [10] 0.096 | [11] -0.019 | [12] 0.002 | [13] 0.119 | [14] 0.058 | [15] -0.071 | [16] 0.168 | [17] -0.041 | [18] 0.01 | [19] 0.076 | [20] -0.083

ZMYM2 (UniProt Q9UBW7)
Chain of UniProt Q9UBW7 (Q9UBW7 whole entry, looked up): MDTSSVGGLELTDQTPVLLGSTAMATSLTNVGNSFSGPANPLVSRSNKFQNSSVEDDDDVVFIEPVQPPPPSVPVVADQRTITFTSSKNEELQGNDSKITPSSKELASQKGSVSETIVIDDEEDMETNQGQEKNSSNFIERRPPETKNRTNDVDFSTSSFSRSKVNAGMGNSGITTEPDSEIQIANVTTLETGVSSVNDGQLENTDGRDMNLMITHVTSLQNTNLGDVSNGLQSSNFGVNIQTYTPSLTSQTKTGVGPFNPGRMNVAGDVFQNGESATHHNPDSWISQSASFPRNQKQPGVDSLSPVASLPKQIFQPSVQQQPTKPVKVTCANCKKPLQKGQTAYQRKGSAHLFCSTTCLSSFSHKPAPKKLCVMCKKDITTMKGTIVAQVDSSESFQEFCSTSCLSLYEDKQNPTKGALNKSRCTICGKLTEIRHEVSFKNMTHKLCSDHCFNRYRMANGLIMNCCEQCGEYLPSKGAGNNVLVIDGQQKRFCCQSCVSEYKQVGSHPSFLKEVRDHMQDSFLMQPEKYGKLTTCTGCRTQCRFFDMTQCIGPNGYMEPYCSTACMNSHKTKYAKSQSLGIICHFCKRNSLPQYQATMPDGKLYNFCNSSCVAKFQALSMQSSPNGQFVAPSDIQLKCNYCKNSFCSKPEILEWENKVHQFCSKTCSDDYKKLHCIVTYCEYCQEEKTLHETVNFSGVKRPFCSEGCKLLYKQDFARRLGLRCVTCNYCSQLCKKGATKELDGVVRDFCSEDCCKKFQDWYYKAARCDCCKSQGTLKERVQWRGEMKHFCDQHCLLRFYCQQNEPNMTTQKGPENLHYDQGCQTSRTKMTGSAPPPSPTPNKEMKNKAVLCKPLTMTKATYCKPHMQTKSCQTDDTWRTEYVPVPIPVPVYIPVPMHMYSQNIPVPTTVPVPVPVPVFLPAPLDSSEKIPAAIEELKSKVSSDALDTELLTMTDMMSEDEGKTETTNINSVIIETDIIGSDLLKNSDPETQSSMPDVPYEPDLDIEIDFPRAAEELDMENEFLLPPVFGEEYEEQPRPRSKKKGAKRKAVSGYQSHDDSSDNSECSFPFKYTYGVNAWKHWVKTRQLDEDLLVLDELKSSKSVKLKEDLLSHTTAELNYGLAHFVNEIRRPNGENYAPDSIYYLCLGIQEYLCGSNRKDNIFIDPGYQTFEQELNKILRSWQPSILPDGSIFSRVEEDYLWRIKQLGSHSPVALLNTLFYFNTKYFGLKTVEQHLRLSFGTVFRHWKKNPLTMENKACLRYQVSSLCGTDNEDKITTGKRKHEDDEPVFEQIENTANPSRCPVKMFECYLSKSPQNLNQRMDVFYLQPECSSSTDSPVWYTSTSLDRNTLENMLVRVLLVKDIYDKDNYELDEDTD
inactive: [1] -0.029 | [2] -0.059 | [3] -0.037 | [4] -0.106 | [5] -0.039 | [6] -0.008 | [7] -0.018 | [8] 0.004 | [9] 0.04 | [10] -0.068 | [11] 0.004 | [12] 0.101 | [13] -0.016 | [14] -0.034 | [15] -0.253 | [16] -0.119 | [17] 0.025 | [18] -0.196 | [19] 0.018 | [20] -0.008
